From PubChem BioAssay (NCI)
Compounds without any hit were thinned out: in the full panel of roughly 79,000, 15% have a hit. The source made the active and inactive calls. Rule as the data show it: active = growth inhibition above about 70%; inactive = the rest.

Experiments:
[1] = NCI Yeast Anticancer Drug Screen. Data for the rad52 strain (AID 147);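 also: 0% = growth of vehicle-treated control cultures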; conditions: S. cerevisiae rad52 mutant growth inhibition, stronger effect = higher value
Summary of the method: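 Genetically altered yeast (DNA damage repair defect) treated with compound; inhibition calculated relative to vehicle.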

[2] = NCI Yeast Anticancer Drug Screen. Data for the wt1 strain (AID 149);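 also: 0% = growth of vehicle-treated wt1 cultures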; conditions: S. cerevisiae wt1 strain (SPY 50644) growth inhibition, stronger effect = higher value
Summary of the method: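 Compounds are added to wt1 yeast cultures. Growth is then measured. Inhibition is expressed relative to vehicle-treated controls.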

[3] = NCI Yeast Anticancer Drug Screen. Data for the rad50EPP+ strain (AID 151);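 also: 0% = growth of vehicle-treated control cultures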; conditions: S. cerevisiae rad50 mutant strain, stronger effect = higher value
Summary of the method: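 Strain rad50EPP+; compound exposure; % growth inhibition vs vehicle.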

[4] = NCI Yeast Anticancer Drug Screen. Data for the mgt1 strain (AID 153); conditions: S. cerevisiae mgt1 mutant growth inhibition, stronger effect = higher value
Summary of the method: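 Read-out: yeast growth inhibition vs vehicle control. Strain mgt1, drawn from a panel altered in DNA damage repair or cell cycle control.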

[5] = NCI Yeast Anticancer Drug Screen. Data for the rad50 strain (AID 155);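 also: 0% = growth of vehicle-only cultures of the same strain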; conditions: S. cerevisiae rad50 strain growth inhibition, stronger effect = higher value
Summary of the method: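 Inhibition values express reduced yeast growth in compound-treated cultures relative to vehicle-treated controls.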

[6] = NCI Yeast Anticancer Drug Screen. Data for the mec2-1 strain (AID 157); conditions: S. cerevisiae mec2-1 strain, stronger effect = higher value
Summary of the method: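 Cells of the genetically defined mec2-1 yeast strain are incubated with test compound. Inhibition of growth is calculated against vehicle-treated controls.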

[7] = NCI Yeast Anticancer Drug Screen. Data for the rad14 strain (AID 159);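 also: 0% = growth of vehicle-treated control cultures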; conditions: S. cerevisiae rad14 strain growth inhibition, stronger effect = higher value
Summary of the method: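 A mutant yeast strain defective in DNA damage repair is treated with compound; inhibition of its growth is scored against untreated, vehicle-exposed cultures.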

[8] = NCI Yeast Anticancer Drug Screen. Data for the sgs1 mgt1 strain (AID 161);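 also: 0% = growth of cultures given vehicle only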; conditions: S. cerevisiae sgs1 mgt1 strain, stronger effect = higher value
Summary of the method: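 Genetically altered yeast, compound exposure, growth inhibition relative to vehicle.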

[9] = NCI Yeast Anticancer Drug Screen. Data for the CLN2oe strain (AID 163);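 also: 0% = growth of vehicle-only control cultures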; conditions: S. cerevisiae CLN2oe strain, stronger effect = higher value
Summary of the method: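 Strain altered in cell-cycle control, incubated with compound; growth compared to solvent-treated controls.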

[10] = NCI Yeast Anticancer Drug Screen. Data for the cln2 rad14 strain (AID 165);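 also: 0% = growth equal to vehicle treated cultures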; conditions: S. cerevisiae cln2 rad14 strain, stronger effect = higher value
Summary of the method: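 The screen exposed genetically defined yeast (cln2 rad14) to test compounds and scored growth inhibition relative to vehicle-treated controls.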

[11] = NCI Yeast Anticancer Drug Screen. Data for the bub3 strain (AID 167); conditions: S. cerevisiae bub3 mutant strain, stronger effect = higher value
Summary of the method: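 Steps: expose the mutant yeast strain to compound; grow alongside vehicle-treated cultures; measure growth; express inhibition against the vehicle cultures.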

[12] = NCI Yeast Anticancer Drug Screen. Data for the wt2 strain (AID 169);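 also: 0% = growth of vehicle-treated yeast cultures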; conditions: S. cerevisiae wt2 strain growth inhibition, stronger effect = higher value
Summary of the method: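 Steps: yeast strain treated with compound; growth recorded; inhibition calculated relative to cultures given vehicle alone.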

[13] = NCI Yeast Anticancer Drug Screen. Data for the mlh1 strain (AID 171);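 also: 0% = growth of vehicle-treated control cultures of the same strain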; conditions: S. cerevisiae mlh1 strain growth inhibition, stronger effect = higher value
Summary of the method: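 Yeast screen: mutant strain plus compound, growth scored against vehicle control wells.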

[14] = NCI Yeast Anticancer Drug Screen. Data for the sgs1 strain (AID 173);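 also: 0% = growth of vehicle-only control cultures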; conditions: S. cerevisiae sgs1 mutant, stronger effect = higher value
Summary of the method: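 Inhibition of yeast growth served as the measure. The mutant strain was treated with each compound, and growth was normalised to cultures receiving vehicle alone.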

[15] = NCI Yeast Anticancer Drug Screen. Data for the mlh1 rad18 strain (AID 175); conditions: S. cerevisiae mlh1 rad18 strain growth inhibition, stronger effect = higher value
Summary of the method: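 Compound-treated yeast growth, normalised to vehicle controls. Strain bears defined DNA repair mutations.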

[16] = NCI Yeast Anticancer Drug Screen. Data for the rad18 strain (AID 177); conditions: S. cerevisiae rad18 mutant growth inhibition, stronger effect = higher value
Summary of the method: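 Inhibition values reflect reduced yeast growth compared with vehicle-treated controls, using a strain engineered with a DNA damage repair defect.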

[17] = at 5.0 µM (retest, dose inferred, filed as 0.5)
[18] = at 50.0 µM (retest, dose inferred, filed as 5.0)

Measured: growth inhibition

CC(=O)Nc1ccc2c(c1)Cc1cc(N=C3C=CC(=O)O3)ccc1-2
inactive: [1]; at 1.2 µM 11% | [1]; at 3.7 µM 27% | [2]; at 1.2 µM 0% | [2]; at 3.7 µM 14% | [2]; at 11.0 µM 41% | [3]; at 1.2 µM 37% | [4]; at 1.2 µM 9% | [4]; at 3.7 µM 19% | [4]; at 11.0 µM 67% | [5]; at 1.2 µM 9% | [5]; at 3.7 µM 31% | [5]; [17] 60% | [5]; at 50.0 µM 28.6% | [6]; at 1.2 µM 19% | [6]; at 3.7 µM 31% | [6]; at 50.0 µM 15.8% | [7]; at 1.2 µM 12% | [7]; at 3.7 µM 27% | [8]; [17] 54% | [8]; at 50.0 µM 49.1% | [9]; at 1.2 µM 6% | [9]; at 3.7 µM 16% | [9]; at 11.0 µM 47% | [10]; [17] 9% | [10]; at 50.0 µM 24.9% | [11]; at 1.2 µM -1% | [11]; at 3.7 µM 7% | [11]; [17] 32% | [11]; at 50.0 µM 29.5% | [12]; at 1.2 µM 0% | [12]; at 3.7 µM 18% | [13]; at 1.2 µM 12% | [13]; at 3.7 µM 25% | [14]; at 1.2 µM 14% | [14]; at 3.7 µM 34% | [15]; at 50.0 µM 0.7% | [16]; at 1.2 µM 12% | [16]; at 3.7 µM 31%
active: [1]; at 11.0 µM 85% | [1]; at 33.0 µM 99% | [1]; at 100.0 µM 99% | [2]; at 33.0 µM 99% | [2]; at 100.0 µM 99% | [3]; at 3.7 µM 77% | [3]; at 11.0 µM 96% | [3]; at 33.0 µM 99% | [3]; at 100.0 µM 99% | [4]; at 33.0 µM 99% | [4]; at 100.0 µM 99% | [5]; at 11.0 µM 81% | [5]; at 33.0 µM 99% | [5]; [18] 99% | [5]; at 100.0 µM 99% | [6]; [17] 87% | [6]; at 11.0 µM 89% | [6]; at 33.0 µM 99% | [6]; [18] 99% | [6]; at 100.0 µM 99% | [7]; at 11.0 µM 84% | [7]; at 33.0 µM 99% | [7]; at 100.0 µM 99% | [8]; [18] 99% | [9]; at 33.0 µM 99% | [9]; at 100.0 µM 99% | [10]; [18] 99% | [11]; at 11.0 µM 72% | [11]; at 33.0 µM 99% | [11]; [18] 99% | [11]; at 100.0 µM 98% | [12]; at 11.0 µM 93% | [12]; at 33.0 µM 99% | [12]; at 100.0 µM 95% | [13]; at 11.0 µM 93% | [13]; at 33.0 µM 99% | [13]; at 100.0 µM 99% | [14]; at 11.0 µM 92% | [14]; at 33.0 µM 99% | [14]; at 100.0 µM 99% | [15]; [17] 82% | [15]; [18] 99% | [16]; at 11.0 µM 91% | [16]; at 33.0 µM 99% | [16]; at 100.0 µM 99%
